Assay results as given in PubChem BioAssay.

Legend:
[1] = tested on: Human papillomavirus type 1a protein E7 (residues 44-93); assay: HPV1a E7 fragment binders on microarrays, primary screen, biochemical, small-molecule microarray, residues 44-93, 635 nm fluorescence (AID 1108); details: small-molecule microarray binding, fluorescence 635 nm; higher = more signal;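 further: E7 fragment applied at 1 µg/mL in TBST for 1 h at 4 C; score combines spot fluorescence with its signal to noise ratio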
[2] = modulators of HCV replicon luciferase signal, primary screen, HCV replication inhibitor project, Huh7 cells, luciferase reporter (AID 1109); details: 48 h, higher = more signal;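 further: huh7 hepatoma cells harbouring a luciferase neomycin HCV replicon reporter; luciferase luminescence as measure of HCV replicon replication; test concentration not given here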
[3] = target: Left-right determination factor 2 (Homo sapiens) (UniProt O00292); assay: LEFTY2 binders on small-molecule microarrays, primary screen, biochemical, small-molecule microarray, 635 nm fluorescence scan (AID 1110); details: LEFTY2 binding, higher = more signal
[4] = target: Calmodulin-1 (Homo sapiens) (UniProt P0DP23); assay: CALM1 binders on microarrays, EGTA buffer, profiling panel, biochemical, small-molecule microarray, Cy5-labelled CALM1 (AID 1111); details: Cy5-CALM1 binding fluorescence, higher = more signal;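 further: labelled calmodulin applied in Tris saline Tween buffer holding calcium plus EGTA and DTT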
[5] = target: Calmodulin-1 (Homo sapiens) (UniProt P0DP23); assay: calcium-bound CALM1 binders on microarrays, profiling panel, artefact control for SMM control-protein annotation, biochemical, small-molecule microarray, Cy5-labelled CALM1, plus calcium (AID 1112); details: Cy5-CALM1 binding fluorescence, higher = more signal;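 further: score merges spot fluorescence with signal to noise from triplicate slides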
[6] = small-molecule microarray binders of probe aWnt5a, primary screen, biochemical, biotinylated probe, 635/667 nm fluorescence (AID 1113); details: higher = more signal;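 further: score merges 667 nm fluorescence intensity with signal-to-noise per printed feature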
[7] = small-molecule microarray binders of probe aShh, primary screen, biochemical, biotinylated probe, 635/667 nm fluorescence (AID 1114); details: higher = more signal;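 further: probe is biotin-labelled aShh protein from a stem cell growth factor screen; measures binding of labelled protein to compounds printed on the slide; score merges feature fluorescence at 667 nm with signal-to-noise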
[8] = small-molecule microarray binders of probe aNog, primary screen, biochemical, biotinylated probe, 635/667 nm fluorescence (AID 1115); details: higher = more signal;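 further: probe is biotinylated aNog protein used at 0.15 µg/mL for 1 h at 4 C; z-score combines 667 nm fluorescence of each spot with its signal to noise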
[9] = target: Torsin-1A-interacting protein 1 (Homo sapiens) (UniProt Q5JTV8); assay: LAP1 binders from COS7 cell lysate, primary screen, small-molecule microarray, 635/667 nm fluorescence (AID 1116); details: COS7-hLAP1 lysate binding, 635 nm fluorescence, higher = more signal
[10] = target: Alpha-bungarotoxin (Bungarus multicinctus) (UniProt P60615); assay: alpha-bungarotoxin binders on microarray, profiling panel, artefact control for SMM control protein annotation, biochemical, small-molecule microarray, Alexa647 label, 635/667 nm fluorescence (AID 1117); details: alpha-BTX-A647 binding fluorescence, higher = more signal
Alpha-bungarotoxin (Bungarus multicinctus), sequence (P60615 whole entry, looked up): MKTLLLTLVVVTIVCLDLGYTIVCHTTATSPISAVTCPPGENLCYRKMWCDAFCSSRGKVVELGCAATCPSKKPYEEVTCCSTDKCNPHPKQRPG

Left-right determination factor 2 (Homo sapiens), sequence (O00292 whole entry, looked up): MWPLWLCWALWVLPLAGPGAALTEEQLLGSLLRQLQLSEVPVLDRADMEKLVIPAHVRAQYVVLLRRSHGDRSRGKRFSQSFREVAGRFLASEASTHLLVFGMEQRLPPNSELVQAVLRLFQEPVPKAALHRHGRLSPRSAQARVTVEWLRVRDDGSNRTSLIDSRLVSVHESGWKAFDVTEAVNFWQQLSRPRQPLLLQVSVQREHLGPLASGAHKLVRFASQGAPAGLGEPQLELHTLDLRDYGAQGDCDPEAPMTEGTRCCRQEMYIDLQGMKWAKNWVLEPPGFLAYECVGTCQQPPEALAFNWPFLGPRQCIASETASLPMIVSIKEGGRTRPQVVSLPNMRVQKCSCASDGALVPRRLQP
Torsin-1A-interacting protein 1 (Homo sapiens), sequence (Q5JTV8 whole entry, looked up): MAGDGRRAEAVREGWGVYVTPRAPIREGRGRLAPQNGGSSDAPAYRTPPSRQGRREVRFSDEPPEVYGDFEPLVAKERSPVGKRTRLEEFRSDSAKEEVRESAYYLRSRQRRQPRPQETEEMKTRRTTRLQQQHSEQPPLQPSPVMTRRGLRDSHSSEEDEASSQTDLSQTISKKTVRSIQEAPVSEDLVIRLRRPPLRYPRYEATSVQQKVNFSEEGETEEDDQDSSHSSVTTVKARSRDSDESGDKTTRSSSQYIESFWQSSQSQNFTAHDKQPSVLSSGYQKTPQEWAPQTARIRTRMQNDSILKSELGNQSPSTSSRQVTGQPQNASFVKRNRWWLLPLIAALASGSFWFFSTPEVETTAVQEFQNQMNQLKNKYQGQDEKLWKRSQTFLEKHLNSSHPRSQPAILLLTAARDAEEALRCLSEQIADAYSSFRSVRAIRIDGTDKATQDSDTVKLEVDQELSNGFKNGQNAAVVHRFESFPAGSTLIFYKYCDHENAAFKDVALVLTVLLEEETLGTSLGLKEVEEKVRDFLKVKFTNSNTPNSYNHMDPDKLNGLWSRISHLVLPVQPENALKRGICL

| SMILES | composite z-score [1] | z-score [2] | composite z-score [3] | composite z-score [4] | composite z-score [5] | composite z-score [6] | composite z-score [7] | composite z-score [8] | composite z-score [9] | composite z-score [10] |
| --- | --- | --- | --- | --- | --- | --- | --- | --- | --- | --- |
| CN(C)CCCNC(=O)[C@@]1(c2ccc([N+](=O)[O-])cc2)CC(=O)N(CC23CC4CC(CC(C4)C2)C3)[C@@H]1c1ccc(CO)cc1 | 1.23 | -3.26 | 0.364 | 1.43 | 0.398 | 0.249 | 0.806 | 2.24 | 2.35 | 1.83 |
| [N-]=[N+]=NCc1ccccc1[C@H]1OC(c2ccc(OCCCO)cc2)=N[C@@]1(CCS(=O)(=O)c1ccccc1)C(N)=O | 1.11 | -0.281 | 0.264 | 0.145 | 0.257 | -0.096 | 0.265 | 1.4 | 1.47 | 2.43 |
| C=C(COC)/C(=C/C[C@@H](OC(=O)c1ccncc1)c1ccc(OCCO)cc1)c1cnc2ccccc2c1 | 1.3 | -1.59 | 1.12 | 0.695 | -0.604 | 0.0151 | -0.167 | 0.827 | 1.66 | 1.5 |
| COC(=O)Cn1c(C(=O)N2CCCC2)cc2c1C[C@H]1CN(C(=O)c3ccccc3)[C@@](Cc3ccc(F)cc3)(C(=O)OC)[C@@H]21 | -0.137 | -1.32 | -0.0715 | 1.15 | 0.153 | -0.0405 | -0.0738 | -0.298 | 0.943 | -0.155 |
| CCOC(=O)C[C@H]1[C@H](OC(=O)Cc2ccc3c(c2)OCO3)[C@@H](NC(=O)C2CCCCC2)c2cc(OCCCO)ccc2N1C(=O)c1ccc2ccccc2n1 | 1.33 | -1.27 | 0.924 | 0.0105 | -0.896 | -0.1 | -0.164 | 0.0862 | 0.746 | 0.663 |
| COCCCNC(=O)[C@@H]1c2ccccc2C(=O)N(Cc2ccccc2C(F)(F)F)[C@H]1c1ccc(CO)cc1 | 0.367 | -0.469 | -0.431 | -0.119 | 0.423 | -0.152 | -0.266 | 0.265 | 0.612 | -0.295 |
| O=C(O)[C@H](Cc1ccccc1)n1cc(-c2ccccn2)nn1 | 0.55 | 0.107 | -0.0097 | 0.429 | 0.33 | -0.152 | -0.0866 | -0.0827 | 0.524 | 0.35 |
| COc1cc2c(cc1OC)CN(C(=O)[C@H]1[C@@H]3C(=O)O[C@@H](c4ccccc4)[C@@H](c4ccccc4)N3[C@@H](c3ccc(OCCO)cc3)[C@]13C(=O)Nc1ccc(C#CCCO)cc13)CC2 | 1.43 | -0.563 | 0.509 | 1.23 | 0.642 | 0.0668 | -0.0146 | 0.033 | 1.02 | 1.72 |
| C[C@]1(C(=O)NCCN2CCOCC2)c2ccccc2C(=O)N(Cc2ccc(OC(F)(F)F)cc2)[C@H]1c1ccc(CO)cc1 | 1.44 | -0.705 | -1.24 | 0.084 | -0.0325 | -0.252 | -0.503 | -0.313 | 0.836 | 0.396 |
| C[N+](C)(C)CCCC[C@@H]1NC(=O)[C@@H]2C[C@H](C(=O)O)[C@H](c3ccc(O)cc3)N2C1=O | -3.49 | 0.964 | -0.566 | -0.0386 | 0.305 | -0.197 | -0.141 | -0.359 | 0.136 | 0.0213 |
| COCC(=C=CC[C@H](O)c1ccc(OCCO)cc1)C[C@H](O)COCc1ccccc1 | 0.486 | -0.313 | 0.32 | -0.0904 | -0.847 | -0.0718 | -0.279 | -0.302 | 1.52 | 0.439 |
